High-throughput results from PubChem.
FMDV inh – High Throughput Screening for Foot and Mouth Disease Virus Antivirals; FMDV antiviral cell-based qHTS; Potency, µM (highest dose often 57.9 µM), inactives show at the highest dose activity change, negative = inhibition, most hits filed as inhibitors; hit rate 1.2% among 410,000; calls by dose curve; tested in HEK293T cells; note: read-out not given here; potency is the fitted concentration of half-maximal effect; % is set by controls: 0 for no effect and ±100 for the full control effect; nearly all actives have a fitted effect of over 45% in size
Sm TGR block – qHTS Assay for the Inhibitors of Schistosoma Mansoni Peroxiredoxins | purified TGR, DTNB reduction, TNB absorbance 405 nm | Potency, µM (doses to about 114 µM), for the others: at the highest dose activity change, negative = inhibition, most hits filed as inhibitors | hit rate 3% among 360,000; active = well fitted inhibition curve with a large enough effect; inconclusive = small, poorly fitted or top-dose-only effect; inactive = no such curve, though single readings can be large or run the other way; note: potency is the fitted concentration of half-maximal effect; % is set by controls: 0 for no effect and ±100 for the full control effect; nearly all actives have a fitted effect of over 60% in size
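Kinetic colorimetric format: TGR-catalysed, NADPH-driven DTNB reduction monitored via TNB absorbance. Enzyme dispensed at 20 nM; compound exposure 15 min at room temperature before reaction start.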
Shiga inhibitor – A qHTS for Small Molecule Inhibitors of Shiga Toxin; Vero cells, Shiga toxin protein synthesis inhibition reporter; inhibition, % at 38.7 µM; hit rate 9.2% among 290,000; in the data active = inhibition mostly above about 28%, no sharp cut-off; inactive = mostly below about 43%; note: 0% is about no effect
CHX counter – Cycloheximide Counterscreen for Small Molecule Inhibitors of Shiga Toxin; hit rate 12% among 300,000; max response, %; cell reporter, cycloheximide protein synthesis inhibition counterscreen; AID 2314, 2010; in the data active = max response mostly above about 13%, no sharp cut-off; inactive = mostly below about 14%; note: read at 38.3 µM for the half of the compounds with a filed dose; 0% is about no effect
The depositor's hits bear a star; ? = inconclusive; . = not tested or not shown; [ ] = dose if it differs, or a comment. An excerpt weighted towards active compounds, which were near 12% of everything screened.

SMILES | FMDV inh | Sm TGR block | Shiga inhibitor | CHX counter
Cc1oc(-c2ccccc2)cc1C(=O)NCc1ccncc1 | -25.8% | -33.0% | -16.6 | 1.1
N=c1c(S(=O)(=O)c2ccc(Cl)cc2)cc2c(=O)n3ccccc3nc2n1CCN1CCOCC1 | -11.4% | 44.7µM* | -1.3 | -1.1
CCS(=O)(=O)N1CC(=O)N(c2cccc(Cl)c2)C(C)(C(=O)NC2CCCCCC2)C1 (stereo not given) | -8.9% | 6.2% | . | .
O=c1[nH]c2ccccc2nc1/C=C(\O)C1CC1 | 49.5% | 1.5% | -5.3 | 2.9
CC(C)Oc1ccc(/C(O)=C2/C(=O)C(=O)N(Cc3cccnc3)C2c2ccco2)cc1 (stereo not given) | 14.3% | 5.4% | 72.4* | 62.0*
CCCS(=O)(=O)NCc1cn2cccc(C)c2n1 | . | -2.5% | -8.0 | 1.2
Cc1nn(-c2ccccc2)c(Cl)c1C(=O)NCC(C)C | 10.4% | -17.8% | 1.3 | -0.7
c1ccc2c(Nc3nc(N4CCOCC4)c4ccccc4n3)cccc2c1 | 28.2µM* | -25.3% | 0.0 | -2.6
O=C(O)c1cccc(NC(=O)c2ccc3c(c2)C(=O)N(CC2CCCO2)C3=O)c1 (stereo not given) | 15.8µM* | -1.7% | -3.5 | 1.4
CCCC(=O)Nc1sc(C(=O)Nc2cccc(N)c2)c(C)c1C(=O)OC | 32.9% | -1.0% | 59.4* | 51.4*
CC(CN1CCN(CC(C)C(=O)c2ccccc2)CC1)C(=O)c1ccccc1 (stereo not given) | -6.5% | . | . | .
COC(=O)C1C(=O)c2c([nH]c(C(=O)OC3CCCCCC3)c2C)CC1C (stereo not given) | 20.9% | 2.1% | 57.0* | 25.1*
Cc1ccc(C(=O)N2c3ccccc3NC(=O)C2C)cc1 (stereo not given) | 1.0% | 11.0% | -4.6 | -1.2
COc1cccc(/C=N/NC(=O)c2ccc(-c3ccccc3)cc2)c1O | -27.2% | 8.0% | 2.4 | 3.5
CC[C@H](C)[C@H](NC(=O)[C@H](C)NC(=O)CNC(=O)[C@H](CCCCN)NC(=O)[C@H](CC(N)=O)NC(=O)[C@H](CO)NC(=O)CN)C(=O)N[C@H](C(=O)NCC(=O)N[C@@H](CC(C)C)C(=O)N[C@@H](CCSC)C(=O)O)[C@@H](C)CC | . | . | 1.4 | -7.7
CSCCC1NC(=O)N(CC(=O)Nc2ccc(-c3ccccc3)cc2)C1=O (stereo not given) | 13.7% | 0.5% | 65.5* | 20.9*
Nc1ccc2nc(-c3cccnc3)[nH]c2c1 | 56.3% | -0.4% | 12.7 | 15.1*
COc1ccccc1/C=C/c1nc(C#N)c(N2CCCCC2)o1 | 10.6% | 2.7% | . | .
COc1ccccc1C1=Nn2c(nnc2-c2ccccc2C)SC1 | . | . | -13.8 | -2.9
Cn1c(/N=C/c2c(O)ccc3ccccc23)nc2ccccc21 | 0.7% | 10µM* | 81.4* | 69.4*
COCCCNC(=O)CN1C(=O)c2c(c3ccccc3n2C)C1c1ccc(OC)cc1 (stereo not given) | -10.7% | 4.6% | . | .
Cc1ccc(NC(=O)CSc2nc(-c3ccccc3Cl)nc3cc(=O)[nH]n23)c(C)c1 | -14.9% | 0.3% | . | .
CC[C@@H]1[C@H]2CCCC(=O)N3CC[C@@H](C[C@@H]1OC(=O)NCc1ccccc1)[C@@H]23 | -11.3% | 35.5µM* | -9.9 | -1.8
Clc1ccc(-c2csc(-c3cccnc3)n2)s1 | 67.0% | 18.5% | 54.0* | 32.1*
CC(=O)Nc1ccc(NC(=O)COC(=O)c2ccc([N+](=O)[O-])o2)cc1 | -9.0% | . | . | .
SMILES | FMDV inh | Sm TGR block | Shiga inhibitor | CHX counter
O=C(NCCc1ccccc1)C(=O)NCC(c1cccs1)S(=O)(=O)c1cccs1 (stereo not given) | -22.1% | ? | . | .
O=C(c1cccc([N+](=O)[O-])c1)N1c2ncnn2C2(CCCCC2)[C@@H]2CCCC[C@@H]21 | ? | -3.2% | . | .
O=C(Nc1nc(-c2ccc(Cl)cc2Cl)cs1)C1CCCO1 (stereo not given) | -36.1% | -2.4% | 7.5 | 9.3
COC(=O)c1cccc(NC(=O)c2ccc3c(c2)C(=O)N(CC2CCCO2)C3=O)c1 (stereo not given) | ? | 4.7% | 11.2 | 3.7
COc1ccc(C(c2nnnn2CCc2ccccc2)N2CCN(C3CCCC3)CC2)cc1 (stereo not given) | 9.3% | -7.2% | 60.2* | 42.0*
O=C(NC1CCN(Cc2ccccc2)CC1)c1ccc(Cn2c(=O)c3ccccc3n(Cc3ccc(F)cc3)c2=O)cc1 | 0.0% | 0.3% | . | .
CN(C)C(=O)Nc1cnc2ccccc2c1 | 0.4% | -3.7% | 9.0 | -2.0
Brc1ccsc1-c1csc(-c2ccncc2)n1 | 69.1% | -2.7% | 87.0* | 43.0*
N/C(=N\OC(=O)COc1ccc(Cl)cc1Cl)c1ccncc1 | 15.8% | -32.4% | 84.9* | 43.3*
N[C@@]1(C(=O)O)CN[C@@H](C(=O)O)C1 | -9.3% | . | . | .
O=C(CSc1nnc(CNc2ccc(F)cc2)o1)c1ccccc1 | -9.2% | 0.5% | 32.5 | 21.5*
CCCOC(=O)/C(C)=N\NC(=O)c1ccco1 | -16.6% | 4.1% | 154.4* | 64.0*
O=C(O)CSCc1nc2ccccc2[nH]1 | 0.7% | 0.3% | -14.2 | -2.8
COc1cccc2cc(C(=O)NCc3ccco3)c(=Nc3ccc(C(=O)O)cc3)oc12 | . | -3.8% | 195.6* | 76.0*
CCSC(=O)N=Nc1ccc(O)cc1 | -11.0% | . | . | .
O=C(O)CSc1nnc(-c2ccco2)o1 | -5.5% | 9.3% | -10.8 | -2.8
CCCCCn1c(N)c(C(=O)NCCN2CCOCC2)c2nc3ccccc3nc21 | ? | -27.6% | -2.0 | 6.0
O=c1[nH]c2ccccc2nc1/C=C/c1ccc(F)cc1 | 17.9% | -23.0% | 73.2* | 37.3*
O=[As](O)(O)c1ccc(N=Nc2ccc(O)cc2)cc1 | 32.4% | 50.1µM* | -4.7 | -4.7
O=S(=O)(Nc1ccc(Br)cc1F)c1ccc2nc(-c3ccccc3)[nH]c2c1 | 66.1% | -0.9% | . | .
CS(=O)(=O)c1ccc2nc(NC(=O)CCC(=O)c3cccs3)sc2c1 | 15.9% | 20.6% | 44.8 | 16.8*
Nc1ccc2nc(-c3ccc(N)c(Cl)c3)[nH]c2c1 | 7.2% | -7.7% | 76.5* | 24.5*
COc1ccc(OC)c(C2CC(=O)N3CN(c4cccc(Cl)c4)CSC3=C2C#N)c1 (stereo not given) | 0.0% | 50.1µM* | 4.1 | 1.0
CC(C)Oc1ccc(C2C(C(=O)c3ccco3)=C(O)C(=O)N2Cc2cccnc2)cc1 (stereo not given) | 14.1% | -12.7% | 44.8* | 34.6*
CCC(Sc1nncn2c1cc1occc12)C(=O)Nc1ccc(C)c(Cl)c1 (stereo not given) | 0.0% | -9.0% | . | .
SMILES | FMDV inh | Sm TGR block | Shiga inhibitor | CHX counter
O=S(=O)(/N=C/c1c(O)ccc2ccccc12)c1ccccc1 | -22.0% | 39.8µM* | 18.2 | 11.1*
CCCCCc1ccc(OCCOCCn2c[n+](C)c3ccccc32)c(CCCCC)c1 | 25.1µM* | -9.0% | -13.3 | -5.8
O=C(Nc1nc2ccccc2[nH]1)C1CCN(C(=O)c2ccc(F)cc2)CC1 | 1.2% | -5.1% | . | .
O=C(N[C@H]1CP(=O)(Oc2ccccc2)O[C@H](COCc2ccccc2)[C@H]1O)C(Cl)(Cl)Cl (stereo not given in full) | 4.8% | 3.6% | -2.2 | 25.2*
O=C(/C=C/c1ccc(F)cc1)Nc1nc2ccccc2[nH]1 | . | -9.1% | 77.2* | 36.9*
CC(=O)N(C1=C(N2CCOCC2)C(=O)c2ccccc2C1=O)c1ccc(C(=O)O)cc1 | ? | 2.82µM* | -10.6 | -5.1
CC(=O)c1ccc(N=Nc2ccc(N(C)C)cc2)cc1 | ? | -2.1% | 97.4* | 40.8*
CCOC(=O)CCc1ccc(NC(=O)/C=C/c2ccc([N+](=O)[O-])o2)cc1 | 25.1µM* | . | . | .
CCCC(=O)Nc1ccc2c(c1)nc(CN1CCN(C(=O)OCC)CC1)n2C | -1.3% | 15.8% | -6.8 | 7.4
c1ccc(CCNc2ccccc2)cc1 | . | -0.8% | 31.0 | 20.7*
Cn1ccnc1C1CCCCN1C(=O)CN1Cc2ccccc2OC(c2ccccc2F)C1 (stereo not given) | -3.3% | . | . | .
Cc1cc(C(=O)NCC2CCC3(CCN(Cc4cccc(F)c4F)CC3)O2)n(C)n1 (stereo not given) | -28.6% | . | . | .
